HCV inhibitor = inhibitors of hepatitis C virus infection. Huh7.5.1 HCVcc-Cre infection, luciferase reporter, 44 h. Potency, µM (top dose mostly 41.8 µM), inactives show at the highest dose activity change, negative = inhibition, actives largely listed as inhibitors. hit rate 3.4% among 340,000
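Cells (1,000/well) were plated 4 h before compound, then infected with HCVcc-Cre virus (~0.5 moi). After 44 h further culture, infection was read as luciferase luminescence following a 15 min substrate incubation at room temperature.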
AmpC inh no detg = inhibitors of E. coli AmpC beta-lactamase without detergent; P00811; AmpC nitrocefin hydrolysis, absorbance 480 nm, 0.0001% Triton; Potency, µM (highest dose often 57.1 µM), without a hit: top-dose activity change, negative = inhibition, usual class: inhibitors; hit rate 0.52% among 330,000; AID 485341;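 note: plate controls were no compound for no effect and no enzyme for full effect; nearly all actives have a fitted effect of over 20% in size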
Target sequence (P00811 whole entry, looked up): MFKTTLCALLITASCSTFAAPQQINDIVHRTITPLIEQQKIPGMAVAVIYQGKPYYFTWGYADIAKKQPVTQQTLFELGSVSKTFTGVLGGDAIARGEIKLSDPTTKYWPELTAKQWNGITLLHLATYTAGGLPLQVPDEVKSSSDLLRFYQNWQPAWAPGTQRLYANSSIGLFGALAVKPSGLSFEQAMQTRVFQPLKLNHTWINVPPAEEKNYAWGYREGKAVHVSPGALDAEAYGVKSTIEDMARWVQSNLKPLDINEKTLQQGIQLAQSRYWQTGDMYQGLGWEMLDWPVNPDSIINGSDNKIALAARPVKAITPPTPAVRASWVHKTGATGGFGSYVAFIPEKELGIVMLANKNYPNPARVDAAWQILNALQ
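AmpC (5.3 nM in the dispensed reagent) in 20 mM phosphate pH 7.0 with 0.01% (detergent screen) or 0.0001% Triton X-100 was preincubated with compounds for 15 min at room temperature. Nitrocefin was then added from an 800 uM solution, and hydrolysis was followed at 480 nm.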
AmpC detergent = inhibitors of E. coli AmpC beta-lactamase with detergent; AmpC hydrolysis of nitrocefin, absorbance 480 nm, 0.01% Triton; hit rate 0.041% among 370,000; Potency, µM (highest dose often 114 µM), without a hit: at the top dose activity change, negative = inhibition, most hits filed as inhibitors; P00811;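 note: 0% = no-compound wells and -100% = no-enzyme wells; nearly all actives have a fitted effect of over 25% in size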
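20 mM phosphate pH 7.0 + 0.01% (detergent screen) or 0.0001% Triton X-100; 5.3 nM AmpC reagent; cpd preinc 15 min RT; nitrocefin (800 uM stock) to start; A480 q20 s × 4 min; Activity was normalised to no-enzyme and no-compound control wells.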
AMA1 RON2 block = AMA1-RON2 (P. falciparum) interaction inhibition | AlphaScreen AMA1-biotinylated RON2 peptide binding | Potency, µM (titrated, usually from 58.2 µM), for the others: top-dose activity change, negative = inhibition, actives largely listed as inhibitors | hit rate 0.2% among 360,000;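 note: 0% = vehicle wells and -100% = peptide control; nearly all actives have a fitted effect of over 45% in size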
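AMA1 (3D7) with his tag at 25 nM final met compounds first, then biotinylated RON2 peptide at 25 nM; detection used donor plus acceptor beads, 10 µg/mL apiece, read by AlphaScreen after 30 min at room temperature.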
Pf growth 96h = P. falciparum growth inhibition at 96 hours. P. falciparum luciferase reporter growth, 96 h. Potency, µM (highest dose often 28.7 µM), for inactives: top-dose activity change, negative = inhibition, usual class: inhibitors. hit rate 6.9% among 320,000
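P. falciparum expressing integrated firefly luciferase, in erythrocytes at 2% hematocrit, 0.05% parasitemia, incubated with compounds 96 h at 37 C, 5% CO2. Growth inhibition read as loss of luminescence; two-generation exposure targets delayed-death apicoplast inhibitors.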
Pf growth 48h = inhibits P. falciparum growth in the first generation, 48 h. AID 504832. hit rate 5.9% among 310,000. Potency, µM (series often up to 28.7 µM), inactives show at the highest dose activity change, negative = inhibition, most hits filed as inhibitors. P. falciparum luciferase growth in erythrocytes, 48 h
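Parasite viability was followed by luminescence of a genomically integrated firefly luciferase. Cultures held 0.1% parasitemia at 2% hematocrit (final), incubated under 5% CO2 at 37 C.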
* hit, by the source's call; ? = inconclusive; / = no result shown. Hits are enriched below; roughly 11% of the tested compounds scored in any of these assays. Calls come from the whole dose curve; as a rule, active = well fitted curve in the direction sought with a large enough effect; inconclusive = small, poorly fitted or top-dose-only effect, or another doubt; inactive = no such curve, though single readings can be large; an effect the other way counts as inactive or inconclusive. Unless noted, % is set by controls: 0 for no effect and ±100 for the full control effect; potency is the fitted concentration of half-maximal effect.

SMILES	HCV inhibitor	AmpC inh no detg	AmpC detergent	AMA1 RON2 block	Pf growth 96h	Pf growth 48h
CCOC(=O)C1=C(CN2CCN(c3ccc(OC)cc3)CC2)NC(=O)NC1c1ccc(OC)cc1 (stereo not drawn)	/	/	-6%	/	/	/
O=C(Cn1ncc2c3ccccc3n(Cc3ccccc3)c2c1=O)N1CCN(c2ncccn2)CC1	10µM*	140%	-9%	-4%	?	?
COc1cc(C(=O)NCCc2sc(-c3ccc(C)cc3)nc2C)cc(OC)c1OC	/	/	2%	/	/	/
COc1cc(OC)c(N(C)S(=O)(=O)c2cccc(C(=O)NC(C)C3CC4CCC3C4)c2)cc1Cl (stereo not drawn)	?	-13%	-3%	-8%	2.6µM*	-7%
CCCn1nc(C(=O)Nc2cccc(S(=O)(=O)N3CCOCC3)c2)c2ccccc2c1=O	/	/	/	-13%	/	/
CC1CCN(c2nc(-c3ccncc3)nc3ccccc23)CC1	7.1µM*	35%	-5%	14%	4.7µM*	4.1µM*
CN(CCC#N)C(=O)CSc1ncnc2sc(-c3ccccc3)cc12	?	165%	?	4%	?	-2%
COc1ccc(C(=O)N2CCNC(=O)C2CC(=O)Nc2ccc(C)c(C)c2)cc1 (stereo not drawn)	18%	45%	0%	12%	9.3µM*	11%
CC(=O)Nc1scc(-c2ccccc2)[n+]1-c1ccc(C)cc1	?	4%	3%	6%	50%	6%
Cc1cc(C)c(Nc2nc3ccccc3n3c(C)nnc23)c(C)c1	/	/	28%	/	/	/
Oc1ccc(C[C@H]2CNC(=S)N2CC2CCCN2C[C@H](Cc2ccc(O)cc2)N2C[C@H](Cc3ccccc3)N(CCc3ccccc3)C2=S)cc1 (stereo partly drawn)	4.5µM*	/	/	8%	/	/
COc1ccc(NC(=O)CSc2nnc(-c3cccnc3)s2)cc1	9%	-4%	0%	3%	6.6µM*	11%
COc1cccc(C(=O)N2CCN(c3nc4cc(C)cc(C)c4cc3C#N)CC2)c1	/	/	/	1%	/	/
COc1cccc(N2CCN(C(=O)c3cn(Cc4ccccc4)nc3-c3cccnc3)CC2)c1	?	108%	0%	-9%	?	?
Cc1c(C(=O)Nc2ccccc2Cl)sc2ncnc(N(C)C3CCCCC3)c12	/	/	9%	/	/	/
Cn1c(=O)c2c(-c3cccc(F)c3)c3c(nc2n(C)c1=O)-c1ccccc1C3O (stereo not drawn)	/	-17%	0%	/	58%	3%
CCn1c(=N)n(CCOc2ccc(Br)cc2)c2ccccc21	/	/	5%	/	/	/
COc1ccc(OC(C)C(=O)NCc2nc(-c3cccc(C)c3)no2)cc1 (stereo not drawn)	/	/	1%	/	/	/
Cc1ccc(C)c(NC(=O)CSc2nc3c([nH]c4ccccc43)c(=O)n2-c2ccc(F)cc2)c1	/	/	3%	/	/	/
CN(Cc1ccccc1)C(=O)c1ccc2c(c1)N(Cc1ccccc1Cl)C(=O)c1ccccc1S2	/	/	9%	/	/	/
O=C(CSc1nc2cccnc2n1Cc1ccccc1)NC1CCCCC1	-29%	-9%	-5%	6%	?	10µM*
O=C(NCCCc1ccccc1)N1CCOCC1	-3%	-9%	-6%	11%	2%	13%
COc1cc(-c2ccc(-[n+]3nc(-c4ccccc4)nn3-c3ccc([N+](=O)[O-])cc3)c(OC)c2)ccc1-[n+]1nc(-c2ccccc2)nn1-c1ccc([N+](=O)[O-])cc1	/	/	/	/	6.7µM*	5.4µM*
O=C(NCc1cccnc1)Nc1cccc(C(F)(F)F)c1	-7%	-15%	?	0%	1.5µM*	-21%
CNCCCCOc1ccccc1Cc1ccccc1	/	49%	-5%	/	17µM*	13µM*
SMILES	HCV inhibitor	AmpC inh no detg	AmpC detergent	AMA1 RON2 block	Pf growth 96h	Pf growth 48h
CC(=O)Nc1ccc(NC(=O)C(Cc2ccccc2)NC(=O)C2CCC(C)CC2)cc1 (stereo not drawn)	1%	-8%	?	6%	0.33µM*	3%
CCOC(=O)Cc1nn(Cc2nc(-c3ccc(C#N)cc3)cs2)c(=O)c2ccccc12	10µM*	-6%	6%	0%	?	?
Cc1nc(SCC(=O)NCc2ccco2)c2c3c(sc2n1)CCCC3	?	34%	-7%	-6%	?	/
CC(C)(C)c1ccc(C(=O)Nc2nc3nc(-c4ccccc4)cc(=O)n3[nH]2)cc1	/	/	8%	/	/	/
COc1cccc(C(=O)NCc2ccc3[nH]c(C)cc3c2)c1	-28%	-1%	-1%	-26%	0%	?
CNC(=S)N(CCc1c(C)[nH]c2ccc(C)cc12)Cc1cccs1	10µM*	-2%	4%	-18%	?	?
Cc1nn(-c2ccc(F)cc2)c(Cl)c1/C=C/C(=O)N1CCNC(=O)C1	5%	6%	6%	-12%	13µM*	-23%
CN1CCN(c2ccccc2NC(=O)COc2ccc(Br)cc2)CC1	-26%	26%	3%	-8%	1.9µM*	/
CCc1ccc(-n2c(=O)c3c(C)c(C)sc3n(CC(=O)NCc3ccc(C)cc3)c2=O)cc1	/	/	16%	/	/	/
CCOC(=O)CCn1cnc2onc(-c3cc(OC)ccc3Cl)c2c1=O	/	/	-2%	/	/	/
CC(Oc1ccc(Br)cc1)C(=O)Nc1cc(Cl)ccc1N1CCN(C)CC1 (stereo not drawn)	?	64%	0%	?	12µM*	12µM*
Cc1ccc(/C=N/N2CCN(Cc3ccccc3)CC2)s1	6%	7%	6%	-28%	46%	45%
C=CS(=O)(=O)c1sc(Cl)c(N2CCOCC2)c1[N+](=O)[O-]	?	28µM*	?	-22%	-13%	-7%
Cc1ccccn1	/	/	/	/	-22%	-8%
Cc1cc(NC(=O)CCS(=O)(=O)c2nc(-c3ccccc3)cc(C(F)(F)F)n2)no1	10µM*	-13%	6%	7%	-18%	0%
CC(C)c1ccc2c(c1)-c1ccccc1S(=O)(=O)N2CC(=O)N1CCCCC1	/	/	21%	/	/	/
COc1ccc(N2CCN(c3ncnc4onc(C)c34)CC2)cc1	/	/	26%	/	/	/
CCC(=O)Nc1ccc(N2CCN(C(=O)c3cccs3)CC2)cc1	14%	-10%	-6%	-4%	13%	2%
O=C(O)c1cccc(NC(=O)c2cccc(S(=O)(=O)Nc3cccc(C(=O)O)c3)c2)c1	/	/	8%	/	/	/
Cc1ccc(NC(=O)Cn2nnc(C(=O)NCc3cccs3)c2N)cc1Cl	1%	-13%	1%	-3%	9.3µM*	37%

High-throughput results: PubChem BioAssay, National Center for Advancing Translational Sciences (NCATS)
